Consider twelve molecules from PMC12864922, “TDP-43 directly inhibits mRNA accumulation in neurites through modulation of mRNA stability”.

Whole data set: some 9,900 sequences, median “r (bound/input frequency ratio)” near 0.7, cut for the highest 2% near 6.5. The sample as a whole holds a higher share of the highest values than the screen did.

To fix the notation:
B1: ENSMUSG00000028439.187|Fam219a|6:23;33:40 (ssRNA)
RNA: GGGAGUUCUACAGUCCGACGAUCGCUUCGAUAUCCGCAUGCUAUGUGCCACACACACACACACACAUGUACCCGACACACACAUGAGCCUAUCUGUCCAGGGAACCAGAUUGGUGUCCGAGAUGAGGAAAUGGCUGUGGCCUGGGAAAUCAGUGAGAGGCCGCUUGGGAAUGAGAAUGCAGUGGACUGAAAGCACAGCCUGGCCAUCUGGAACCUGGGUUCUGGUCCCAGCCUCGGCAUUCUCCCUGAGCUCCUAAGCAAUUCCCAGGCUUCUCUAGGGCUUCAGUUCUCACAACUGGAAAAUCUCUUGCGGUCGCACUAGUGUGGAAUUCUCGGGUGUCAAGG
B2: ENSMUSG00000061578.500|Ksr2|29:34;201:207 (ssRNA)
RNA: GGGAGUUCUACAGUCCGACGAUCGCUUCGAUAUCCGCAUGCUACUCUGCCUCCCAAGUGCUGGGAUUAAAGCACACAACCACCAUUGCAAUCUUGAACUCUUGACCAAUAGAAAUCCUAGACUAGUGUUGCUAGGCAACUGACUGUAUUCAGGACACCCAGGGUGGGAGGUGGAUGGAGCUCUUGCCUAACACACACCAAGCCCCAAGUUCCAUCCCCAGUCCCACACAAACCAGAUAUGAUGCACACACCCUAUGUCCCCCACACACGAGAGAGCUGGAGGCAGGAGGAUCAGAAGUUCAGGCUCUUGCGGUCGCACUAGUGUGGAAUUCUCGGGUGUCAAGG
B3: ENSMUSG00000028439.185|Fam219a|1:16;18:35;45:52 (ssRNA)
RNA: GGGAGUUCUACAGUCCGACGAUCGCUUCGAUAUCCGCAUGCUAACACACAUACACACACCCACACACACACACACACAUGUACCCGACACACACAUGAGCCUAUCUGUCCAGGGAACCAGAUUGGUGUCCGAGAUGAGGAAAUGGCUGUGGCCUGGGAAAUCAGUGAGAGGCCGCUUGGGAAUGAGAAUGCAGUGGACUGAAAGCACAGCCUGGCCAUCUGGAACCUGGGUUCUGGUCCCAGCCUCGGCAUUCUCCCUGAGCUCCUAAGCAAUUCCCAGGCUUCUCUAGGGCUUCAGUUCUCACUCUUGCGGUCGCACUAGUGUGGAAUUCUCGGGUGUCAAGG
B4: ENSMUSG00000061578.502|Ksr2|17:22;189:195 (ssRNA)
RNA: GGGAGUUCUACAGUCCGACGAUCGCUUCGAUAUCCGCAUGCUAAGUGCUGGGAUUAAAGCACACAACCACCAUUGCAAUCUUGAACUCUUGACCAAUAGAAAUCCUAGACUAGUGUUGCUAGGCAACUGACUGUAUUCAGGACACCCAGGGUGGGAGGUGGAUGGAGCUCUUGCCUAACACACACCAAGCCCCAAGUUCCAUCCCCAGUCCCACACAAACCAGAUAUGAUGCACACACCCUAUGUCCCCCACACACGAGAGAGCUGGAGGCAGGAGGAUCAGAAGUUCAGGGCCAUCCUUAAUCUCUUGCGGUCGCACUAGUGUGGAAUUCUCGGGUGUCAAGG
B5: ENSMUSG00000028439.186|Fam219a (ssRNA)
RNA: GGGAGUUCUACAGUCCGACGAUCGCUUCGAUAUCCGCAUGCUAUAUGUGUGUGCGUGUGUGUGUGUGUGUGUUGUACCCGAGUGUGUGUUGAGCCUAUCUGUCCAGGGAACCAGAUUGGUGUCCGAGAUGAGGAAAUGGCUGUGGCCUGGGAAAUCAGUGAGAGGCCGCUUGGGAAUGAGAAUGCAGUGGACUGAAAGCACAGCCUGGCCAUCUGGAACCUGGGUUCUGGUCCCAGCCUCGGCAUUCUCCCUGAGCUCCUAAGCAAUUCCCAGGCUUCUCUAGGGCUUCAGUUCUCACAACUGCUCUUGCGGUCGCACUAGUGUGGAAUUCUCGGGUGUCAAGG
B6: ENSMUSG00000028439.188|Fam219a (ssRNA)
RNA: GGGAGUUCUACAGUCCGACGAUCGCUUCGAUAUCCGCAUGCUAUGUGUGUGUGUGUGUGUUGUACCCGAGUGUGUGUUGAGCCUAUCUGUCCAGGGAACCAGAUUGGUGUCCGAGAUGAGGAAAUGGCUGUGGCCUGGGAAAUCAGUGAGAGGCCGCUUGGGAAUGAGAAUGCAGUGGACUGAAAGCACAGCCUGGCCAUCUGGAACCUGGGUUCUGGUCCCAGCCUCGGCAUUCUCCCUGAGCUCCUAAGCAAUUCCCAGGCUUCUCUAGGGCUUCAGUUCUCACAACUGGAAAAUAAAGAGCUCUUGCGGUCGCACUAGUGUGGAAUUCUCGGGUGUCAAGG
B7: ENSMUSG00000028439.187|Fam219a (ssRNA)
RNA: GGGAGUUCUACAGUCCGACGAUCGCUUCGAUAUCCGCAUGCUAUGUGCGUGUGUGUGUGUGUGUGUUGUACCCGAGUGUGUGUUGAGCCUAUCUGUCCAGGGAACCAGAUUGGUGUCCGAGAUGAGGAAAUGGCUGUGGCCUGGGAAAUCAGUGAGAGGCCGCUUGGGAAUGAGAAUGCAGUGGACUGAAAGCACAGCCUGGCCAUCUGGAACCUGGGUUCUGGUCCCAGCCUCGGCAUUCUCCCUGAGCUCCUAAGCAAUUCCCAGGCUUCUCUAGGGCUUCAGUUCUCACAACUGGAAAAUCUCUUGCGGUCGCACUAGUGUGGAAUUCUCGGGUGUCAAGG
B8: ENSMUSG00000061578.501|Ksr2|23:28;195:201 (ssRNA)
RNA: GGGAGUUCUACAGUCCGACGAUCGCUUCGAUAUCCGCAUGCUACUCCCAAGUGCUGGGAUUAAAGCACACAACCACCAUUGCAAUCUUGAACUCUUGACCAAUAGAAAUCCUAGACUAGUGUUGCUAGGCAACUGACUGUAUUCAGGACACCCAGGGUGGGAGGUGGAUGGAGCUCUUGCCUAACACACACCAAGCCCCAAGUUCCAUCCCCAGUCCCACACAAACCAGAUAUGAUGCACACACCCUAUGUCCCCCACACACGAGAGAGCUGGAGGCAGGAGGAUCAGAAGUUCAGGGCCAUCCUCUUGCGGUCGCACUAGUGUGGAAUUCUCGGGUGUCAAGG
B9: ENSMUSG00000028439.184|Fam219a|6:22;24:41;51:58 (ssRNA)
RNA: GGGAGUUCUACAGUCCGACGAUCGCUUCGAUAUCCGCAUGCUAUGUGCCACACACAUACACACACCCACACACACACACACACAUGUACCCGACACACACAUGAGCCUAUCUGUCCAGGGAACCAGAUUGGUGUCCGAGAUGAGGAAAUGGCUGUGGCCUGGGAAAUCAGUGAGAGGCCGCUUGGGAAUGAGAAUGCAGUGGACUGAAAGCACAGCCUGGCCAUCUGGAACCUGGGUUCUGGUCCCAGCCUCGGCAUUCUCCCUGAGCUCCUAAGCAAUUCCCAGGCUUCUCUAGGGCUUCAGCUCUUGCGGUCGCACUAGUGUGGAAUUCUCGGGUGUCAAGG
B10: ENSMUSG00000028439.184|Fam219a (ssRNA)
RNA: GGGAGUUCUACAGUCCGACGAUCGCUUCGAUAUCCGCAUGCUAUGUGCGUGUGUGUAUGUGUGUGCGUGUGUGUGUGUGUGUGUUGUACCCGAGUGUGUGUUGAGCCUAUCUGUCCAGGGAACCAGAUUGGUGUCCGAGAUGAGGAAAUGGCUGUGGCCUGGGAAAUCAGUGAGAGGCCGCUUGGGAAUGAGAAUGCAGUGGACUGAAAGCACAGCCUGGCCAUCUGGAACCUGGGUUCUGGUCCCAGCCUCGGCAUUCUCCCUGAGCUCCUAAGCAAUUCCCAGGCUUCUCUAGGGCUUCAGCUCUUGCGGUCGCACUAGUGUGGAAUUCUCGGGUGUCAAGG
B11: ENSMUSG00000028439.189|Fam219a (ssRNA)
RNA: GGGAGUUCUACAGUCCGACGAUCGCUUCGAUAUCCGCAUGCUAUGUGUGUGUGUUGUACCCGAGUGUGUGUUGAGCCUAUCUGUCCAGGGAACCAGAUUGGUGUCCGAGAUGAGGAAAUGGCUGUGGCCUGGGAAAUCAGUGAGAGGCCGCUUGGGAAUGAGAAUGCAGUGGACUGAAAGCACAGCCUGGCCAUCUGGAACCUGGGUUCUGGUCCCAGCCUCGGCAUUCUCCCUGAGCUCCUAAGCAAUUCCCAGGCUUCUCUAGGGCUUCAGUUCUCACAACUGGAAAAUAAAGAGUAGCUGCUCUUGCGGUCGCACUAGUGUGGAAUUCUCGGGUGUCAAGG
B12: ENSMUSG00000028439.185|Fam219a (ssRNA)
RNA: GGGAGUUCUACAGUCCGACGAUCGCUUCGAUAUCCGCAUGCUAUGUGUGUAUGUGUGUGCGUGUGUGUGUGUGUGUGUUGUACCCGAGUGUGUGUUGAGCCUAUCUGUCCAGGGAACCAGAUUGGUGUCCGAGAUGAGGAAAUGGCUGUGGCCUGGGAAAUCAGUGAGAGGCCGCUUGGGAAUGAGAAUGCAGUGGACUGAAAGCACAGCCUGGCCAUCUGGAACCUGGGUUCUGGUCCCAGCCUCGGCAUUCUCCCUGAGCUCCUAAGCAAUUCCCAGGCUUCUCUAGGGCUUCAGUUCUCACUCUUGCGGUCGCACUAGUGUGGAAUUCUCGGGUGUCAAGG

The target in this assay is TDP-43 (Homo sapiens, UniProt Q13148 1-414). Description: RNA Bind-n-Seq with designed 260-mer pool; 25 mM Tris-HCl, 150 mM KCl, 3 mM MgCl2, BSA (printed 500 mg/mL), 20 units/mL SUPERase IN; pH not stated; 500 nM RNA pool, 1 h, 4 C; TDP-43 5, 50, 500 nM; high values mean tight binding. To be noted: protein: recombinant; tags: SBP (GST cleaved off with PreScission; pGEX-GST-SBP). A digest of the protocol: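 For each oligo, R gives binding as its mapped-read-normalized abundance after pulldown divided by its abundance in input. Bead-captured SBP-tagged TDP-43 (5, 50 or 500 nM) was incubated with 500 nM of an in vitro-transcribed 260-nt 3′ UTR oligo pool for 1 h at 4 °C in 25 mM Tris-HCl, 150 mM KCl, 3 mM MgCl2, BSA and SUPERase IN on streptavidin beads. Washed, biotin-eluted RNA was reverse transcribed, PCR-amplified and sequenced.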
TDP-43, sequence (Q13148 whole entry): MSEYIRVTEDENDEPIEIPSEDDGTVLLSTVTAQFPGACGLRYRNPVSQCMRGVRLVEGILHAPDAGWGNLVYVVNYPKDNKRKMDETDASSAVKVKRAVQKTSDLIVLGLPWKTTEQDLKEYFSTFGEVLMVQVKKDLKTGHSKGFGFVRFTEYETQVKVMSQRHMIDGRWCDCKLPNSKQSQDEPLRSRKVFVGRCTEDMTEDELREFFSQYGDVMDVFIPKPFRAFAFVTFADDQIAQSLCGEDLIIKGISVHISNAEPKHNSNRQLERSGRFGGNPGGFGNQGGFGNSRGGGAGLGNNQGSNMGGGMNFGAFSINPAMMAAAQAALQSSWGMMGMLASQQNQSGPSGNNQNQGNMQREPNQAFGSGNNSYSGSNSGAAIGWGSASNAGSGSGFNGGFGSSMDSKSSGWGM
On to B1, for which the binding signal is 1.44 R (bound/input frequency ratio). To B2 belongs 3.25 R (bound/input frequency ratio); to B3, 2.5 R (bound/input frequency ratio); to B4, 3.46 R (bound/input frequency ratio). In the case of B5, the binding signal is 6.13 R (bound/input frequency ratio).

In the case of B6, the binding signal was 4.17 R (bound/input frequency ratio).

Consider B7, for which the binding signal is 6.68 R (bound/input frequency ratio). B8: the binding signal is 6.59 R (bound/input frequency ratio).

As for B9, the binding signal was 2.43 R (bound/input frequency ratio). B10: the binding signal is 7.33 R (bound/input frequency ratio).

Consider B11, for which the binding signal was 1.86 R (bound/input frequency ratio). As to B12, the binding signal is 7.73 R (bound/input frequency ratio).
